Results filed as inconclusive are left out. Activity calls are given as the source filed them. Unless noted, calls come from the whole dose curve; as a rule, active = well fitted curve in the direction sought with a large enough effect; inconclusive = small, poorly fitted or top-dose-only effect, or another doubt; inactive = no such curve, though single readings can be large; an effect the other way counts as inactive or inconclusive.
Assays:
[1] = biological target: DNA repair nuclease/redox regulator APEX1 (Homo sapiens) (UniProt P27695); test: qHTS Validation Assay for Inhibitors of the Human Apurinic/apyrimidinic Endonuclease 1 (APE1) (AID 1705;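 note: TAMRA fluorescence gain over two minutes as APE1 cuts a quenched THF abasic duplex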)
DNA repair nuclease/redox regulator APEX1 (Homo sapiens), sequence (P27695 whole entry, looked up): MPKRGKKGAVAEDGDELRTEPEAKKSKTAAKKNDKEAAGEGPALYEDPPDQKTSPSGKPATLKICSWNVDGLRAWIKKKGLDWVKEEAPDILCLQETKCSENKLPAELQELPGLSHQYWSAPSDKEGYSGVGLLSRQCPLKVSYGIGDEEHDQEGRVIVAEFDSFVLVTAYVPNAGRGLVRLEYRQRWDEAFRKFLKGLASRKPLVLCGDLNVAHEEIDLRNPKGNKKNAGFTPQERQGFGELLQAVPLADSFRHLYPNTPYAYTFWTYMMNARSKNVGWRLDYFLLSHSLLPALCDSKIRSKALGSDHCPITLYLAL
Method in brief: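 qHTS, 1536-well. APE1 + cpd 15 min RT → 50 nM TAMRA/BHQ-2 THF-abasic dsDNA substrate → kinetic fluorescence, 3 reads/60 s; delta(read3−read1) = reaction progress. No-enzyme buffer = negative control.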

[2] = Counterscreen for APE1 Inhibitors: Fluorescent Dye Displacement Validation Assay (AID 1707)
Method in brief: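 ThO 250 nM + dsDNA 50 nM (THF abasic site, 5'-TAMRA), Tris-HCl pH7.5/50mM NaCl/2 mM MgCl2/0.01% Tween-20; compounds pin-transferred; ex 480/em 540 nm endpoint. Neutral = no compound; no-DNA ThO wells = negative control.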

[3] = biological target: Endonuclease 4 (Escherichia coli (strain K12)) (UniProt P0A6C1); test: Counterscreen for APE1 Inhibitors: qHTS Validation Assay for Inhibitors of Endonuclease IV (AID 1708)
Method in brief: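 Concentration-response counterscreen run identically to the APE1 assay: 15 min room-temperature preincubation of 2 nM enzyme with compound, reaction started with 50 nM quenched abasic DNA, progress taken from kinetic fluorescence.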

[4] = qHTS for differential inhibitors of proliferation of Plasmodium falciparum line GB4 (AID 1816); details: Potency: Plasmodium falciparum GB4 proliferation inhibition;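 note: parasite growth measured after 72 h incubation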
[5] = qHTS for differential inhibitors of proliferation of Plasmodium falciparum line 3D7 (AID 1876);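 note: parasite growth measured after three days of culture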
[6] = qHTS for differential inhibitors of proliferation of Plasmodium falciparum line D10 (AID 1877);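 note: parasites grown with compound for 72 h before DNA staining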
[7] = qHTS Assay for Modulators of Human Peripheral Myelin Protein 22 (PMP22) Expression/Activity (AID 1967; active = well fitted curve in the direction sought with a large enough effect in the signal ratio; the % refers to the signal ratio)
Method in brief: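 Luminescence ratio of Pmp22 promoter-driven green luciferase to EF-alpha-driven red luciferase, in engineered mouse MSC80 Schwann cells, served as read-out. Compounds were incubated 24h; untreated cells defined 0% Activity; curves were classified by r2, magnitude and activity.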

[8] = biological target: ATP-dependent DNA helicase Q1 (Homo sapiens) (UniProt P46063); test: qHTS Validation Assay for Inhibitors of RecQ-Like Dna Helicase 1 (RECQ1) (AID 2353)
Method in brief: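 50 nM RECQ1T1 preincubated 15 min with compound in Tris pH 8.0 buffer with MgCl2, DTT, Tween-20 and 2.5 ug/ml poly(dI-dC); started with 200 nM TAMRA/BHQ-2 forked duplex and 2 mM ATP. Unwinding read as fluorescence (525/598 nm), two reads 2 h apart.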

[9] = biological target: RecQ-like DNA helicase BLM (Homo sapiens) (UniProt P54132); test: qHTS Validation Assay for Inhibitors of Bloom's syndrome helicase (BLM) (AID 2364)
Method in brief: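 BLM 50 nM in 25 mM Tris-HCl pH 8.0, 5 mM NaCl, 2 mM MgCl2, 1 mM DTT, 0.01% Tween-20, 2.5 ug/ml poly(dI-dC); 15 min cpd preinc, RT. Start: 200 nM forked DNA + 2 mM ATP (final). TAMRA read, 2 reads 2 h apart.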

[10] = Cytometric Cell-Based qHTS for Inhibitors of the mTORC1 Signaling Pathway in MEF (Tsc2-/-, p53-/-) Cells (AID 2660);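 note: percent of cells above a phospho-rpS6 to PI ratio cutoff in each well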
Method in brief: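 Percent of cells positive for normalized phospho-S6 staining is reported, with the cutoff set from rapamycin (7.5 nM) versus DMSO wells. Tsc2-/-, p53-/- MEFs received compound for 24 hrs.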

[11] = High Content Imaging Cell-Based qHTS for Inhibitors of the mTORC1 Signaling Pathway in MEF (Tsc2-/-, p53-/-) Cells (AID 2666);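 note: percent of cells scored positive for phospho-rpS6 Ser235/236 immunostaining by imaging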
Method in brief: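 Read-out: % positive cells per well, with thresholds from highest- and lowest-signal wells, based on phospho-rpS6 (Ser235/236) intensity normalized to Hoechst nuclear stain. Cells: Tsc2-/-, p53-/- MEFs carrying empty vector; compound 24 hrs, 37 degree Celsius.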

[12] = High Content Imaging Cell-Based qHTS for Inhibitors of the mTORC1 Signaling Pathway in MEF Cells (AID 2667);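 note: Tsc2-/- p53-/- MEFs stably re-expressing wild-type Tsc2 exposed 24 h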
Method in brief: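 MEF (Tsc2-/-, p53-/-, WT Tsc2 re-expressed); cpd 24 h, 37 °C; PFA fix; Alexa-488 anti-p-rpS6 Ser235/236, PI, Hoechst; IN Cell imaging; Hoechst/Alexa-488 intensity ratio; % active cells, thresholds set from rapamycin and DMSO wells.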

[13] = Cytometry Cell-Based qHTS for Inhibitors of the mTORC1 Signaling Pathway in MEF cells (AID 2668);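 note: Tsc2-/- p53-/- mouse embryonic fibroblasts stably re-expressing wild-type Tsc2; percent cells positive for phospho-rpS6 Ser235/236 relative to propidium iodide stain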
Method in brief: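 Tsc2-/-, p53-/- MEFs re-expressing WT Tsc2; cpd 24 hrs, 37 degree Celsius; PFA fix, Alexa-488 p-rpS6 (Ser235/236) Ab 2 hrs RT, PI counterstain; Acumen 488nm scan; p-S6/PI ratio → % positive cells; PI count = viability.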

[14] = Validation screen for inhibitors of Lassa infection (AID 463096; calls by dose curve)
[15] = Validation screen for small molecules that induce DNA re-replication in MCF 10A normal breast cells (AID 463097); note: nearly all actives have a fitted effect of over 60% in size
Method in brief: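 Image-based qHTS: normal breast cells are incubated with compound for 48 hr, stained with Hoechst, and scanned for total nuclear fluorescence. Compounds raising the fraction of nuclei with elevated DNA content count as re-replication inducers.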

[16] = biological target: Ubiquitin carboxyl-terminal hydrolase 2 (Homo sapiens) (UniProt O75604); test: qHTS Validation Assay for Inhibitors of Ubiquitin-specific Protease USP2a Using CHOP2 as the Reporter (AID 463106)
Ubiquitin carboxyl-terminal hydrolase 2 (Homo sapiens), sequence (O75604 whole entry, looked up): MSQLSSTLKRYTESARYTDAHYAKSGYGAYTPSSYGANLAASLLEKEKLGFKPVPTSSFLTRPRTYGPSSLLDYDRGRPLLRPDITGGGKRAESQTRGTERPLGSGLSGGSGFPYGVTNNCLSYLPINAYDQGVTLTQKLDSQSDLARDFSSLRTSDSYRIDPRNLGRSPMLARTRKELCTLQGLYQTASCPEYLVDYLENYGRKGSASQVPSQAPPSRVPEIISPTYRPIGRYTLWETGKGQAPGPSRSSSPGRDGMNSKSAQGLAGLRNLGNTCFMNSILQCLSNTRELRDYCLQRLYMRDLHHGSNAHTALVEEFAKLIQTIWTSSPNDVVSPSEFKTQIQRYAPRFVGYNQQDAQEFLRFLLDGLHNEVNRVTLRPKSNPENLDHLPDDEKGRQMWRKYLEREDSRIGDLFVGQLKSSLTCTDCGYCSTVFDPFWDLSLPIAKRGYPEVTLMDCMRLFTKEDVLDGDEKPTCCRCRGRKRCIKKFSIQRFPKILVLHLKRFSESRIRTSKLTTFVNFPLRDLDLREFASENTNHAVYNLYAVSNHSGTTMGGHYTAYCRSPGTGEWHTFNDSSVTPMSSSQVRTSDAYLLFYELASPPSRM
Method in brief: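 USP2 core (10nM final) was preincubated with compound for 30min at RT in 20mM Tris-HCl pH 8.0, 2mM CaCl2, 2mM beta-mercaptoethanol, 0.05% CHAPS. Ub-CHOP2 and reporter substrate (25nM each) were added, and fluorescence (Ex 485/Em 531nm) was read after 60min.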

[17] = biological target: DNA polymerase III PolC-type (Bacillus subtilis (strain 168)) (UniProt P13267); test: qHTS Validation Assay for the Inhibitors of DNA Replication in Gram-Positive Bacteria (AID 485295);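 note: reconstituted holoenzyme with PolC plus beta clamp SSB and primase; PicoGreen fluorescence of double-stranded DNA made on primed circular M13 template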
DNA polymerase III PolC-type (Bacillus subtilis (strain 168)), sequence (P13267 whole entry, looked up): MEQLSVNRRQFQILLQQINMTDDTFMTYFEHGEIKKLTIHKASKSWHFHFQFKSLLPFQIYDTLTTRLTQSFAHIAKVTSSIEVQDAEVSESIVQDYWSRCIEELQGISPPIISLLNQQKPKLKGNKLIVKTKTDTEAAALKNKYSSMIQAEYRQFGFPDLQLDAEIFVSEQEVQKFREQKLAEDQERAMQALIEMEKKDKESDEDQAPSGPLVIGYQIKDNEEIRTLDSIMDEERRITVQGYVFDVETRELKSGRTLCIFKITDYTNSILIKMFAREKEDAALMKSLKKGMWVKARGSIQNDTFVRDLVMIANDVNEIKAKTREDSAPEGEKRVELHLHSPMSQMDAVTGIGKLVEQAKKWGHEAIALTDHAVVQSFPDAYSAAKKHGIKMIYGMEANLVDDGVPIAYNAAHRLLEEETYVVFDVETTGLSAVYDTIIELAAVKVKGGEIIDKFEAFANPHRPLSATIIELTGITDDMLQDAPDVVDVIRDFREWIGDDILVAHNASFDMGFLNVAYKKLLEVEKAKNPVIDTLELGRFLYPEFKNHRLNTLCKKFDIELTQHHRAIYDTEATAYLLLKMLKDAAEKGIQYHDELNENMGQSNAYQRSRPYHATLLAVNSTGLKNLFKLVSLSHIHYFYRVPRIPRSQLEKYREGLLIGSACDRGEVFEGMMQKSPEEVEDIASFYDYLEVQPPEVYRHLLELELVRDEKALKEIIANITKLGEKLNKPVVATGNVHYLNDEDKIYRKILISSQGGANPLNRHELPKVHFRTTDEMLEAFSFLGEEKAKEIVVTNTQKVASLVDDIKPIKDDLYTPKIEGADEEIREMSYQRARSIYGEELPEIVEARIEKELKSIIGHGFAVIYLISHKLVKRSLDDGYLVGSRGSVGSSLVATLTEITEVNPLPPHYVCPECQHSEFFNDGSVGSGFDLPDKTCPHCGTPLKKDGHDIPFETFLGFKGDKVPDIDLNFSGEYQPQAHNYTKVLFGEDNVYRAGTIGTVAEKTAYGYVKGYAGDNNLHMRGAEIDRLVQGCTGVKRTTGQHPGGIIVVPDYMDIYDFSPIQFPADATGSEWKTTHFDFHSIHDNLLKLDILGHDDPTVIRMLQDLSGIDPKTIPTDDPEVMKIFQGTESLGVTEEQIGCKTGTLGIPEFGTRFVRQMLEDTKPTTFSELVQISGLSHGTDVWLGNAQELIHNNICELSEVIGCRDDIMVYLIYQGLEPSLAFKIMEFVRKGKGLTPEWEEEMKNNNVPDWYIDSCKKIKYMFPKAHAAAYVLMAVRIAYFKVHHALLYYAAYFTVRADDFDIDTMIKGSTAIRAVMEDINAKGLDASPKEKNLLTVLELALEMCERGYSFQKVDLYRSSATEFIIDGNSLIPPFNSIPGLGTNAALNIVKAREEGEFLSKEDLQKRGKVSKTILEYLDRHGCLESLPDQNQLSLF
Method in brief: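 First, compound is mixed with the reconstituted replication complex and held at room temperature. Next, circular single-stranded M13Gori with nucleotides starts synthesis. Finally, PicoGreen in EDTA halts the reaction and stains double-stranded product for fluorescence reading.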

[18] = biological target: Tumor susceptibility gene 101 protein (Homo sapiens) (UniProt Q99816); test: qHTS Validation Assay for Iinhibitors of HIV-1 Budding by Blocking the Interaction of PTAP/TSG101 (AID 485342; calls by dose curve)
Tumor susceptibility gene 101 protein (Homo sapiens), sequence (Q99816 whole entry, looked up, the tested form may be a part): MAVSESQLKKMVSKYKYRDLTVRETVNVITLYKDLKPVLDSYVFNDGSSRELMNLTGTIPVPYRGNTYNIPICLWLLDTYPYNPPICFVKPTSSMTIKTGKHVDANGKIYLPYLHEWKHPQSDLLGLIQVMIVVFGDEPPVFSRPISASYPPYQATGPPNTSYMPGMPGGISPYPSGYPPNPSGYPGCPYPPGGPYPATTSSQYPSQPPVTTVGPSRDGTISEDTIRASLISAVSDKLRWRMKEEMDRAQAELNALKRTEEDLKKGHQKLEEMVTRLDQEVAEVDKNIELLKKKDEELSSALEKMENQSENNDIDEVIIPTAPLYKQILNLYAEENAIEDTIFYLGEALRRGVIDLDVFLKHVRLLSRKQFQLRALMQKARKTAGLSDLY
Method in brief: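 Binding of a FITC-tagged PTAP-motif peptide (50 nM) to the Tsg101 binding domain (10 uM) is monitored by fluorescence polarization. Compounds are pin-delivered before peptide addition, and incubation runs 20 min at room temperature.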

[19] = qHTS Validation Assay to Find Inhibitors of Chronic Active B-Cell Receptor Signaling (AID 485345; active = well fitted curve in the direction sought with a large enough effect in the main read-out, with a control signal flat, not every such curve was filed as active)
Method in brief: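 TMD8 ABC-DLBCL cells with dox-inducible green luciferase–IκBα fusion and red native luciferase; compounds 46 uM–3 nM, 4 h at 37C with doxycycline in 0.5% FBS IMDM. Green/red ratio normalized to basal and 10 uM MG-132.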

[20] = biological target: Beta-2 adrenergic receptor (Homo sapiens) (UniProt P07550); test: qHTS validation assay of beta-arrestin-biased ligands of beta2-adrenergic receptor (AID 485366)
Method in brief: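 Luminescence from a tTA-responsive luciferase, induced when recombinant beta-arrestin is recruited to recombinant beta2-AR, served as the agonism signal. Cells were exposed to compound for 18 hr at 37 degrees C; titrations spanned up to 46 microM.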

[21] = biological target: ATP-dependent 6-phosphofructokinase (Trypanosoma brucei brucei) (UniProt O15648); test: qHTS Validation Assay to Find Inhibitors of T. brucei phosphofructokinase (AID 485368); details: T. brucei PFK enzyme assay, qHTS 7-point titration; at 57.5 µM (top of the series)
ATP-dependent 6-phosphofructokinase (Trypanosoma brucei brucei), sequence (O15648 whole entry, looked up): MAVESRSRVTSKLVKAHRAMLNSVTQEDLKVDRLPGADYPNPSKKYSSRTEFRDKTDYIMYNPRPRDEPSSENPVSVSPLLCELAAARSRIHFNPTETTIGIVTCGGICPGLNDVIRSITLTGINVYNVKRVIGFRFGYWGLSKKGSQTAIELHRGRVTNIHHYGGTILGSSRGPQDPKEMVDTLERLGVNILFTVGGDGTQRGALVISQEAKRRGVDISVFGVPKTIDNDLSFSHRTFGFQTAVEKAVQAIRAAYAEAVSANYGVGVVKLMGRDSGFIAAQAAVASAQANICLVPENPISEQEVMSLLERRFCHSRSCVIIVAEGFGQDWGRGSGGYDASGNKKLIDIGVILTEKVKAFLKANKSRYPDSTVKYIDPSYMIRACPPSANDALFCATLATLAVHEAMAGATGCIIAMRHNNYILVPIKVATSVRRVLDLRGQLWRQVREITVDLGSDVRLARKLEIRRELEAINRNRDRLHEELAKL
Method in brief: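 Activity was normalized between 1x (1.25 nM) PFK wells as no inhibition and enzyme-free wells as full inhibition, from luminescence after ADP-Glo detection of ADP made from 0.5 mM F6P and 0.1 mM ATP over 45 min.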

[22] = Quantitative high throughput screen for delayed death inhibitors of the malarial parasite plastid, 96 hour incubation (AID 488745); note: nearly all actives have a fitted effect of over 70% in size
Method in brief: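 Luciferase-expressing P. falciparum in erythrocytes (2% hematocrit, 0.1% parasitemia) incubated with compound for 96 h at 37 C, 5% CO2, in RPMI 1640 with 0.5% Albumax. Growth inhibition read as decreased luminescence.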

[23] = biological target: Thioredoxin reductase 1, cytoplasmic (Rattus norvegicus) (UniProt O89049); test: qHTS Assay for Substrates of Mammalian Selenoprotein Thioredoxin Reductase 1 (TrxR1) (AID 488772);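 note: NADPH fluorescence in the first read after selenite addition and not the 8 min delta; a drop in NADPH fluorescence below the no-compound background marks a TrxR1 substrate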
Thioredoxin reductase 1, cytoplasmic (Rattus norvegicus), sequence (O89049 whole entry, looked up): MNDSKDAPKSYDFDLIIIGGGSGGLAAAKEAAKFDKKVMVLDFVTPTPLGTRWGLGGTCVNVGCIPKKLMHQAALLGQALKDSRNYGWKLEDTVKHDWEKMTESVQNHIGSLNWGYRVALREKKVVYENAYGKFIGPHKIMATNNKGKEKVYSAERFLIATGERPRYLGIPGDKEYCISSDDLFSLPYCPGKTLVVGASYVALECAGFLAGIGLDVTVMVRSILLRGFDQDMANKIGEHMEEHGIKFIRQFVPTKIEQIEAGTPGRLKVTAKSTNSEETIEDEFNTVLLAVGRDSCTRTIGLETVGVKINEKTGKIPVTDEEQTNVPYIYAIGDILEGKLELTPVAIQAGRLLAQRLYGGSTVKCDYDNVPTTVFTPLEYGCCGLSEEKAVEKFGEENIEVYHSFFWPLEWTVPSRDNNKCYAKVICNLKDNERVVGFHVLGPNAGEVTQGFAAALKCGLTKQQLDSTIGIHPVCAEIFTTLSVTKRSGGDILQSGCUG
Method in brief: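 Quantitative HTS in Tris-HCl buffer at pH 7.5 with EDTA and Tween-20, using rat TrxR1, 400 uM NADPH and 400 uM selenite (final). A fall in initial NADPH fluorescence relative to background marked substrate behaviour.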

[24] = biological target: Thioredoxin reductase 1, cytoplasmic (Rattus norvegicus) (UniProt O89049); test: qHTS Assay for Inhibitors of Mammalian Selenoprotein Thioredoxin Reductase 1 (TrxR1) (AID 488773);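 note: drop in NADPH fluorescence over an 8 min run after selenite addition; nearly all actives have a fitted effect of over 40% in size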
Method in brief: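 Steps: enzyme (90 nM) plus NADPH (400 uM final), 5 min at ~22 deg C; compound added, 15 min; selenite (400 uM final) added; fluorescence followed for 8 min. Concentration-response curves derived from the normalized delta values.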

[25] = biological target: Flap endonuclease 1 (Homo sapiens) (UniProt P39748); test: qHTS Validation Assay for the Inhibitors of Human Flap endonuclease 1 (FEN1) (AID 488816)
Flap endonuclease 1 (Homo sapiens), sequence (P39748 whole entry, looked up): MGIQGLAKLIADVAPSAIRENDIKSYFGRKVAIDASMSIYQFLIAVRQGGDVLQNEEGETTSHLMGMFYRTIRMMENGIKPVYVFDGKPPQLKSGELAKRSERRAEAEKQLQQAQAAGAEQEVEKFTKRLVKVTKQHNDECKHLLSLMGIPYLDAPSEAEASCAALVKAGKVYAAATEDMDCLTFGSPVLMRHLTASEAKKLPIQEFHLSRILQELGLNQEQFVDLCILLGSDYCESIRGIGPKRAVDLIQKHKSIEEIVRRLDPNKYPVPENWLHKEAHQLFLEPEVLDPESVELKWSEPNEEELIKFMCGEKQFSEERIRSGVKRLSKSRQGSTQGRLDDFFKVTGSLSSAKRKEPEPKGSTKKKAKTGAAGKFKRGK
Method in brief: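 FEN1, dispensed as a 10 nM reagent, was preincubated with pin-transferred compounds for 15 min at room temperature before substrate was added (50 nM final). Plates were read at 0 and 15 min, and a four-parameter Hill equation was fitted to the concentration-response data.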

[26] = biological target: M-phase phosphoprotein 8 (Homo sapiens) (UniProt Q99549); test: qHTS Validation Assay for Inhibitors for MPP8 Chromodomain Interactions with Methylated Histone Tails (AID 488949);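 note: 50 nM MPP8 with 50 nM peptide preformed then compounds added for 30 min; AlphaScreen signal from MPP8 chromodomain bound to biotinylated H3K9me3 peptide; top concentration of the series differs between compounds; nearly all actives have a fitted effect of over 55% in size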
M-phase phosphoprotein 8 (Homo sapiens), sequence (Q99549 whole entry, looked up): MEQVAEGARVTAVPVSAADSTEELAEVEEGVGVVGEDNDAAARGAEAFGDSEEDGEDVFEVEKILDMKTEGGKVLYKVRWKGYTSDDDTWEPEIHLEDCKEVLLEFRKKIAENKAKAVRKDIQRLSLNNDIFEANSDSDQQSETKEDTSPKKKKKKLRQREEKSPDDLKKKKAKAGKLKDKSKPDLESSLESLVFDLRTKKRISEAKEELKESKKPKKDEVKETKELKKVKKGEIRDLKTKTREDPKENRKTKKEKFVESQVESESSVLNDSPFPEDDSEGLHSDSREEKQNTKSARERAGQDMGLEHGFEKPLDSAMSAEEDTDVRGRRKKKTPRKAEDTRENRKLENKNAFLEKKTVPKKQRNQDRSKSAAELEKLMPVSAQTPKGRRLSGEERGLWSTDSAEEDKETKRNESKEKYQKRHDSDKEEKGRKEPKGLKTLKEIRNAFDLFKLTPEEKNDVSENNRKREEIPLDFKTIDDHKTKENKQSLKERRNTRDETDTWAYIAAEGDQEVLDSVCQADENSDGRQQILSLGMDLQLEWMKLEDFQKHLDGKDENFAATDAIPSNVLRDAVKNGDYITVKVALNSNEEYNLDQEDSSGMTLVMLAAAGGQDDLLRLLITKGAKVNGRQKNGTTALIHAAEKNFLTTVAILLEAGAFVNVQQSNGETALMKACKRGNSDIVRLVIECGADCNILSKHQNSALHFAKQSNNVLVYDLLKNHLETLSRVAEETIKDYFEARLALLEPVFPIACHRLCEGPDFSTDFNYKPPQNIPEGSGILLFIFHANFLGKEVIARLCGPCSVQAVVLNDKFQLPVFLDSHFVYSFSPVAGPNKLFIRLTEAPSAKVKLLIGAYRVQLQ
Method in brief: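 50 nM MPP8 + 50 nM b-H3K9me3 peptide, PBS pH 7.4/0.01% Tween-20, 30 min RT; + cpd 30 min RT; + AlphaScreen donor/Ni-chelate acceptor beads 10 ug/mL final, 30 min dark; luminescence read.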

Measured: Potency

CC12CCC3C(CCC4=C(O)C(=O)CCC43C)C1CCC2=O (stereo unspecified)
inactive: all assays above
